SARS PLpro yeast: inhibitors of SARS-CoV papain-like protease in yeast; S. cerevisiae expressing SARS-CoV PLpro, growth rescue; Potency, µM (titrated, usually from 32.9 µM), usual class: activators; 0.19% of 330,000 active; calls by dose curve; further: nearly all actives have a fitted effect of over 55% in size
AMA1-RON2 inh: AMA1-RON2 (P. falciparum) interaction inhibition; AID 720542; Potency, µM (highest dose often 58.2 µM), actives largely listed as inhibitors; AlphaScreen AMA1-biotinylated RON2 peptide binding; 0.2% of 360,000 active; further: nearly all actives have a fitted effect of over 45% in size
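AMA1 (3D7) with his tag at 25 nM final met compounds first, then biotinylated RON2 peptide at 25 nM; detection used donor plus acceptor beads, 10 µg/mL apiece, read by AlphaScreen after 30 min at room temperature.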
Shiga toxin inh: blocks Shiga toxin action in Vero cells. AID 2315. 9.2% of 290,000 active. inhibition, % at 38.7 µM. Vero cells, Shiga toxin protein synthesis inhibition reporter; in the data active means inhibition mostly above about 28%, no sharp cut-off; inactive means mostly below about 43%
Cycloheximide cs: affects cycloheximide protein synthesis inhibition readout, counter-screen; cell reporter, cycloheximide protein synthesis inhibition counterscreen; AID 2314; max response, %; 12% of 300,000 active; in the data active means max response mostly above about 13%, no sharp cut-off; inactive means mostly below about 14%; further: read at 38.3 µM for the half of the compounds with a filed dose
Pf growth 48h: P. falciparum growth inhibition at 48 hours (one generation) | 5.9% of 310,000 active | AID 504832 | Potency, µM (highest dose often 28.7 µM), most hits filed as inhibitors | P. falciparum luciferase growth in erythrocytes, 48 h
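First compound was added to culture medium, then infected red cells at 0.1% parasitemia and 2% hematocrit (final). After incubation at 37 C under 5% CO2, luciferase detection reagent was dispensed and light output recorded.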
Pf growth 96h: P. falciparum growth inhibition at 96 hour, primary screen for plastid delayed-death inhibitors; P. falciparum luciferase reporter growth, 96 h; AID 504834; Potency, µM (series often up to 28.7 µM), actives largely listed as inhibitors; 6.9% of 320,000 active
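Two-generation exposure (96 h) targets delayed-death phenotype. Reporter parasites carrying integrated firefly luciferase, in red cells at 2% hematocrit and 0.05% parasitemia final, kept at 37 C, 5% CO2; luminescence loss indicates inhibition.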
Hits are given with their value; – = inactive; ? = inconclusive; · = not tested or not shown; + = active, no number. Most compounds without a hit are left out; they make up all but 19% or so of the library. Unless noted, the call rests on the fitted dose curve; in most records, active means well fitted curve in the direction sought with a large enough effect; inconclusive means small, poorly fitted or top-dose-only effect, or another doubt; inactive means no such curve, though single readings can be large; an effect the other way counts as inactive or inconclusive.

SMILES | SARS PLpro yeast | AMA1-RON2 inh | Shiga toxin inh | Cycloheximide cs | Pf growth 48h | Pf growth 96h
Cc1ccc(S(=O)(=O)N2CCN(C(=O)COC(=O)/C=C/c3ccccc3[N+](=O)[O-])CC2)c(C)c1 | – | – | · | · | – | –
O=C(c1c(F)cccc1F)N1CCC(O)(c2ccc(F)cc2)CC1 | – | – | · | – | – | ?
CCCc1nc2ccc(Cl)cn2c1Cc1ccsc1 | · | – | · | · | · | ·
CCCOc1ccc(C(=O)Nc2ccc(CN3CCOCC3)cc2)cc1 | – | – | – | – | – | ?
CC(C)(N)C(=O)N[C@@H](Cc1cnc[nH]1)C(=O)N[C@H](Cc1ccc2ccccc2c1)C(=O)N[C@H](Cc1ccccc1)C(=O)N[C@@H](CCCCN)C(N)=O | · | · | – | – | · | ·
COc1cccc(CNc2ncc(Br)cc2Br)c1O | – | – | 61 | 66 | – | –
CCOC(=O)c1ccc(NC(=O)[C@@H](NC(N)=O)C(C)C)cc1 | – | – | – | – | – | –
CS(=O)(=O)N(Cc1ccccc1Cl)c1ccc(C(=O)NCc2ccccn2)cc1 | – | – | – | – | ? | 10µM
Cc1ccc(-n2c(-c3ccc(Cl)cc3)c[n+]3c2CCC3)cc1 | – | – | – | – | 0.26µM | 0.1µM
CCOc1ccc(C2CC(=O)NC(SC)=C2C#N)cc1 (centres undefined) | – | – | – | – | · | –
CC(C)C[C@@H](C(=O)N[C@@H](Cc1c[nH]c2ccccc12)C(N)=O)N1C[C@]2(CCCN2C(=O)[C@H](Cc2ccccc2)NC(=O)[C@H](Cc2ccccc2)NC(=O)[C@H](CCC(N)=O)NC(=O)[C@H](CCC(N)=O)NC(=O)[C@@H]2CCCN2C(=O)[C@H](CCCCN)NC(=O)[C@@H]2CCCN2C(=O)[C@@H](N)CCCNC(=N)N)CC1=O | · | · | – | – | · | ·
CCC(=O)Nc1sc2c(c1C#N)CCC2 | – | – | – | – | – | ?
CC(C)NC(=O)CCS(=O)(=O)c1cccc2nonc12 | – | – | – | – | · | ·
O=C(N/N=C/c1ccc([N+](=O)[O-])o1)c1cc(-c2ccncc2)nc2ccccc12 | – | – | – | – | ? | 0.928µM
COCCNC(=O)C1(C)CCCN(Cc2cn(C)c3ccccc23)C1 (centres undefined) | · | – | · | · | · | ·
O=C(C1CCCN(S(=O)(=O)c2ccc(Br)cc2)C1)N1CCN(Cc2ccccc2)CC1 (centres undefined) | – | – | – | – | 6.6µM | –
Cc1cc(C)c(S(=O)(=O)N(CC(=O)O)CC(=O)O)c(C)c1 | – | – | – | – | – | ·
Fc1ccc(SCCc2ccccn2)cc1 | – | – | 72 | 52 | – | –
C=CCn1c(CNc2ccccc2)nnc1SCC(=O)N/N=C/c1ccccc1O | – | – | – | – | ? | ?
CSCCC(NS(=O)(=O)c1ccccc1F)C(=O)Nc1ccncc1 (centres undefined) | – | – | · | · | ? | ?
O=C(O)C1CCCCC1C(=O)Nc1ccc(F)cc1F (centres undefined) | – | – | – | – | – | –
Cc1onc(-c2ccccc2)c1C(=O)OCC(=O)NC(C)c1ccc(Cl)cc1 (centres undefined) | – | – | · | · | 15µM | ?
O=C(NCc1cccnc1)c1ccc(-c2ccccc2[N+](=O)[O-])o1 | – | – | 40 | – | – | –
Cc1nc(C(=O)Nc2ccccc2)sc1C(=O)Nc1ccccc1 | – | – | 79 | 40 | – | –
CSc1ccc(/C=N/Nc2ccc(Cl)c(C(=O)O)c2)cc1 | – | – | 188.7 | 52.1 | – | –
SMILES | SARS PLpro yeast | AMA1-RON2 inh | Shiga toxin inh | Cycloheximide cs | Pf growth 48h | Pf growth 96h
Cc1ccc(C2Nc3ccccc3NC3=C2C(=O)CC(C)(C)C3)c(O)c1 (centres undefined) | – | – | – | 14 | – | –
COc1cc(/C=C(\CC(=O)O)c2nc3ccccc3s2)cc(OC)c1O | – | – | – | – | – | –
Cc1cc(=O)n2nc(N3CCC(C(=O)NCc4ccccc4Cl)CC3)sc2n1 | – | – | – | – | ? | 12µM
Cc1ccc(-c2nc3ccccc3[nH]2)s1 | – | – | 64 | 52 | – | –
CC(C)CCOc1ccc(C(=O)N2CCCC2C(=O)O)cc1 (centres undefined) | – | – | – | – | – | ?
COCCNC(=O)C(C#N)c1nc2ccccc2nc1N1CCCCCC1 (centres undefined) | – | – | – | – | ? | –
CC1(C)SC(=S)N(/N=C/c2ccccc2O)C1N(O)C(=O)Nc1ccccc1 (centres undefined) | – | – | 52.5 | 20.7 | – | –
Cc1ccc(COC(=O)c2nn(C)c(=O)c3ccccc23)cc1 | – | – | – | – | – | –
Cc1c(C(=O)NC(=S)Nc2ccc(N3CCOCC3)cc2)cccc1[N+](=O)[O-] | – | – | 43 | 9.8 | – | ?
Cc1nn(-c2ccccc2)c(C)c1/C=C/C(=O)OCC(=O)Nc1ncc(C(F)(F)F)cc1Cl | – | – | – | – | – | –
COc1ccc(CN(C)C(=O)C2CCN(S(=O)(=O)c3cccs3)CC2)cc1F | – | – | · | · | ? | ?
Cc1ccc(F)c(Oc2cc(NN3CCCCC3)c([N+](=O)[O-])cc2[N+](=O)[O-])c1 | – | ? | – | – | ? | 12µM
Cc1ccccc1C(=O)Nc1cc(S(=O)(=O)N2CCCCC2)ccc1N1CCN(C)CC1 | – | – | – | – | ? | 9.28µM
COc1cccc(/C=N/Nc2ncnc3scc(-c4ccccc4)c23)c1O | ? | – | – | – | 2.9µM | 2.3µM
CSCC(C)N1CCC(n2nccc2NC(=O)c2ccc3c(c2)OCO3)CC1 (centres undefined) | – | – | – | – | – | –
CC(=O)c1ccc(NC(=O)c2ccccc2Sc2ncnc3sc(C)c(C)c23)cc1 | – | – | + | 17.5 | ? | ?
CCOC(=O)c1c(C)[nH]c(C(=O)OCC(=O)c2ccc3c(c2)NC(=O)CO3)c1C | – | – | · | · | ? | ?
COc1ccc(C(=O)OCC(=O)Nc2ccc3[nH]c(=O)[nH]c3c2)cc1 | – | – | · | · | – | –
COC(=O)[C@H](CC(C)C)NC(=O)N1CCCCC1 | – | – | – | – | – | –
O=C(c1ccc2c(=O)n(Cc3ccc4c(c3)OCO4)c(=S)[nH]c2c1)N1CCCCC1 | – | – | – | – | – | ?
CSc1ccccc1C(=O)N1CCC2(CC1)CC(=O)c1ccccc1O2 | – | – | · | · | – | –
Cc1cccc(CN2CCN(C(=O)CCl)CC2)c1 | – | – | – | – | 1.17µM | 0.0738µM
CCCCCCSc1cccc(-c2nc3ccc(Cl)cn3c2NCc2ccccc2)c1 | – | – | · | · | 7.4µM | ?
N#Cc1c(Nc2ccccc2)[n+]([O-])c2ccc(Cl)cc2[n+]1[O-] | · | – | · | · | · | ·
C/C(=N\NC(=O)c1ccc(Br)cc1)c1cccc(NC(=O)c2cccnc2)c1 | – | – | – | – | – | –
SMILES | SARS PLpro yeast | AMA1-RON2 inh | Shiga toxin inh | Cycloheximide cs | Pf growth 48h | Pf growth 96h
COc1cccc(C(=O)Nc2nnc(-c3ccc(Cl)cc3)o2)c1 | – | – | – | – | ? | ?
Cc1cc(Nc2ccc(C(C)C)cc2)n2ncnc2n1 | – | – | – | – | 1.04µM | –
Cc1ccc(NC(=O)c2ccc(Cl)c(S(=O)(=O)N3CCCCC3)c2)nc1 | – | – | · | · | 9.3µM | 10µM
CCC(C)NC(=O)Cc1c(C)c2cc3c(cc2oc1=O)OC(C)(C)CC3 (centres undefined) | – | – | 62.6 | 39.6 | – | –
CC(C)CCN1CCN(Cc2ccsc2)CC1CCO (centres undefined) | – | – | – | – | – | 13µM
COc1ccc(OCc2cc(C(=O)N(C)C3CCOCC3)no2)c2ccccc12 | – | – | 101 | 47 | – | –
